# Measured values taken from PubChem BioAssay (NCI).
# Compounds without any hit were thinned out: in the full panel of roughly 83,000, 20% have a hit.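 A percent growth of 40 corresponds to 60% growth inhibition; 0 means no net growth; -100 means all cells died. Active threshold: below 10.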 Calls of active or inactive are those of the source.
# System: K-562 leukemia
# Experiment: NCI-60 one-dose screen, 48 h (100 = growth as untreated, 0 = no growth, -100 = all killed)
# Conditions: 10 µM unless noted
row,Compound,growth
1,CCN(CC)c1ccc(/C=C2\Oc3ccc(O)c(I)c3C2=O)cc1,12.5% (inactive)
2,CC1(c2ccc(Cl)cc2)OC(=O)CC(=O)O1,113% (inactive)
3,Cc1csc(NC(c2ccccc2)c2c(C)nc3ccccn23)n1 (stereo not drawn),88.1% (inactive)
4,COc1cc(-c2nc(N=Nc3c(O)[nH]c4ccc(Br)cc34)[nH]c(=O)c2C#N)cc(OC)c1OC,90.9% (inactive)
5,O=C1/C(=C/c2ccc(Cl)cc2)CN(C(=O)CCN2CCC(=NO)CC2)C/C1=C\c1ccc(Cl)cc1,-13.9% (active)
6,Cc1ccc(-c2cc3nc(C(Cl)Cl)nc(-c4ccccc4C)n3n2)cc1,17.9% (inactive)
7,Nc1cccc(-c2nc3sccn3c2-c2ccnc(NCCNS(=O)(=O)c3ccc(C(F)(F)F)cc3)n2)c1,47.2% (inactive)
8,FC(F)(F)c1cccc(-c2cn3c(ccc4ccccc43)n2)c1,86.5% (inactive)
9,CCCCCCN1CSC(=S)N(CCCCCC)C1,110% (inactive)
10,Oc1ccc2cc(Br)ccc2c1-c1c(O)ccc2cc(Br)ccc12,54% (inactive)
11,C=C(C)[C@@H]1C[C@H](O)Cc2cc(F)ccc2N1,42.2% (inactive)
12,NC1=NC(SCc2ccccc2CCl)c2ncn(Cc3ccccc3CCl)c2N1 (stereo not drawn),21.9% (inactive)
13,COc1ccc(C(=O)c2cc(OC)c(OC)c(OC)c2OC)cc1O,27.6% (inactive)
14,CNc1ccc(Br)c2c1C(=O)c1ccccc1C2=O,94.9% (inactive)
15,Cc1cc(N/N=C/c2nc(-c3ccccc3)oc2C)c2cc(Br)ccc2n1,21.9% (inactive)
16,CC(C)(C)n1cc(-c2ccnc(NCCCNS(=O)(=O)c3ccccc3)c2)c(-c2cccc(O)c2)n1,4.86% (active)
17,O=C1Nc2ccc(Cl)cc2C12Nc1cc(Cl)ccc1S2 (stereo not drawn),39.2% (inactive)
18,O=C1/C(=C/c2ccccc2)CN(C(=O)CCN2CCC(=NO)CC2)C/C1=C\c1ccccc1,6.48% (active)
19,O=[N+]([O-])c1cccc(-c2nc3sccn3c2-c2ccnc(NCCCNS(=O)(=O)c3ccc(Cl)cc3)n2)c1,26.6% (inactive)
20,Cc1ccc(S(=O)(=O)Nc2c(Br)cc(Br)cc2C(N)=O)cc1,119% (inactive)

row,Compound,growth
1,CN(C[C@H]1Cc2c(cccc2N2CCN(Cc3ccccn3)CC2)CN1)[C@H]1CCCc2cccnc21,9.95% (active)
2,CC(C)(C)OC(=O)NC(CSCc1ccccc1)C(=O)ON1C(=O)CCC1=O (stereo not drawn),100% (inactive)
3,COc1ccc(-c2ccc(-c3ccc(C(=N)N)s3)s2)cc1Cl,-37.4% (active)
4,O=[N+]([O-])c1ccc(C(c2ccccc2)c2ccccc2)cc1,91.9% (inactive)
5,CCN(CC)c1ccc2[nH]c3c(C(N)=O)cc(=O)c(=O)c=3oc2c1,9.48% (active)
6,CCNc1nc(S(=O)(=O)CC)nc2ccccc12,85.2% (inactive)
7,CCC(=O)Oc1ccc(/C(=C(/C)Cc2cccc(OC)c2)c2ccc(OCCN(C)C)cc2)cc1,-26.5% (active)
8,Nc1nc(-c2ccccc2)c(CCCOc2ccc(NC(=O)CBr)cc2)c(=O)[nH]1,94.3% (inactive)
9,CN(C)CCOC(=O)Nc1ccccc1Cl,111% (inactive)
10,c1ccc(-c2nnc(-c3ccccn3)s2)nc1,93.9% (inactive)
11,COc1ccc(-c2nc(N3CCCC3=O)sc2Br)cc1OC,94% (inactive)
12,C=C1CCC2C3(C)COC(c4c(OC)cccc4OC)OC3CCC2(C)C1C/C=C1/C(=O)OCC1O (stereo not drawn),37.9% (inactive)
13,c1cc2[nH]ncc2cc1-c1nc2ccc3[nH]ncc3c2c2c1CCC2,15.4% (inactive)
14,COc1ccc2c(c1)[nH]c(=O)c1c3cc(OC)ccc3cn21,25.6% (inactive)
15,NC(N)=Nc1nc2ccccc2o1,104% (inactive)
16,Nc1ccc(C(=O)CSc2nc3ccccc3[nH]2)cc1,103% (inactive)
17,CC(C)(C)n1cc(-c2ccnc(NCCCNS(=O)(=O)c3ccc(F)cc3)c2)c(-c2cccc(O)c2)n1,9.04% (active)
18,COc1ccccc1CNCCCN1C(=O)c2ccc3c4c(ccc(c24)C1=O)C(=O)N(CCCNCCCCNCCCN)C3=O,-15.1% (active)
19,O=C(CCl)N(C1CCCCC1)C1CCCCC1,104% (inactive)

# System: MALME-3M melanoma
# Experiment: as above
# Conditions: 10 µM unless noted
row,Compound,growth
1,CCN(CC)c1ccc(/C=C2\Oc3ccc(O)c(I)c3C2=O)cc1,63.4% (inactive)
2,CC1(c2ccc(Cl)cc2)OC(=O)CC(=O)O1,89% (inactive)
3,Cc1csc(NC(c2ccccc2)c2c(C)nc3ccccn23)n1 (stereo not drawn),97.2% (inactive)
4,COc1cc(-c2nc(N=Nc3c(O)[nH]c4ccc(Br)cc34)[nH]c(=O)c2C#N)cc(OC)c1OC,94.9% (inactive)
5,O=C1/C(=C/c2ccc(Cl)cc2)CN(C(=O)CCN2CCC(=NO)CC2)C/C1=C\c1ccc(Cl)cc1,-49.5% (active)
6,Cc1ccc(-c2cc3nc(C(Cl)Cl)nc(-c4ccccc4C)n3n2)cc1,72.8% (inactive)
7,Nc1cccc(-c2nc3sccn3c2-c2ccnc(NCCNS(=O)(=O)c3ccc(C(F)(F)F)cc3)n2)c1,42.1% (inactive)
8,FC(F)(F)c1cccc(-c2cn3c(ccc4ccccc43)n2)c1,102% (inactive)
9,CCCCCCN1CSC(=S)N(CCCCCC)C1,95.2% (inactive)
10,Oc1ccc2cc(Br)ccc2c1-c1c(O)ccc2cc(Br)ccc12,97.9% (inactive)
11,C=C(C)[C@@H]1C[C@H](O)Cc2cc(F)ccc2N1,109% (inactive)
12,NC1=NC(SCc2ccccc2CCl)c2ncn(Cc3ccccc3CCl)c2N1 (stereo not drawn),19.4% (inactive)
13,COc1ccc(C(=O)c2cc(OC)c(OC)c(OC)c2OC)cc1O,23% (inactive)
14,CNc1ccc(Br)c2c1C(=O)c1ccccc1C2=O,117% (inactive)
15,Cc1cc(N/N=C/c2nc(-c3ccccc3)oc2C)c2cc(Br)ccc2n1,95.2% (inactive)
16,CC(C)(C)n1cc(-c2ccnc(NCCCNS(=O)(=O)c3ccccc3)c2)c(-c2cccc(O)c2)n1,44% (inactive)
17,O=C1Nc2ccc(Cl)cc2C12Nc1cc(Cl)ccc1S2 (stereo not drawn),74.2% (inactive)
18,O=C1/C(=C/c2ccccc2)CN(C(=O)CCN2CCC(=NO)CC2)C/C1=C\c1ccccc1,-13.2% (active)
19,O=[N+]([O-])c1cccc(-c2nc3sccn3c2-c2ccnc(NCCCNS(=O)(=O)c3ccc(Cl)cc3)n2)c1,62.8% (inactive)
20,Cc1ccc(S(=O)(=O)Nc2c(Br)cc(Br)cc2C(N)=O)cc1,87.4% (inactive)

row,Compound,growth
1,CN(C[C@H]1Cc2c(cccc2N2CCN(Cc3ccccn3)CC2)CN1)[C@H]1CCCc2cccnc21,88.3% (inactive)
2,CC(C)(C)OC(=O)NC(CSCc1ccccc1)C(=O)ON1C(=O)CCC1=O (stereo not drawn),101% (inactive)
3,COc1ccc(-c2ccc(-c3ccc(C(=N)N)s3)s2)cc1Cl,64.3% (inactive)
4,O=[N+]([O-])c1ccc(C(c2ccccc2)c2ccccc2)cc1,107% (inactive)
5,CCN(CC)c1ccc2[nH]c3c(C(N)=O)cc(=O)c(=O)c=3oc2c1,-59.9% (active)
6,CCNc1nc(S(=O)(=O)CC)nc2ccccc12,83.3% (inactive)
7,CCC(=O)Oc1ccc(/C(=C(/C)Cc2cccc(OC)c2)c2ccc(OCCN(C)C)cc2)cc1,100% (inactive)
8,Nc1nc(-c2ccccc2)c(CCCOc2ccc(NC(=O)CBr)cc2)c(=O)[nH]1,123% (inactive)
9,CN(C)CCOC(=O)Nc1ccccc1Cl,94.8% (inactive)
10,c1ccc(-c2nnc(-c3ccccn3)s2)nc1,86.3% (inactive)
11,COc1ccc(-c2nc(N3CCCC3=O)sc2Br)cc1OC,111% (inactive)
12,C=C1CCC2C3(C)COC(c4c(OC)cccc4OC)OC3CCC2(C)C1C/C=C1/C(=O)OCC1O (stereo not drawn),109% (inactive)
13,c1cc2[nH]ncc2cc1-c1nc2ccc3[nH]ncc3c2c2c1CCC2,47.3% (inactive)
14,COc1ccc2c(c1)[nH]c(=O)c1c3cc(OC)ccc3cn21,60.4% (inactive)
15,NC(N)=Nc1nc2ccccc2o1,119% (inactive)
16,Nc1ccc(C(=O)CSc2nc3ccccc3[nH]2)cc1,107% (inactive)
17,CC(C)(C)n1cc(-c2ccnc(NCCCNS(=O)(=O)c3ccc(F)cc3)c2)c(-c2cccc(O)c2)n1,38.1% (inactive)
18,COc1ccccc1CNCCCN1C(=O)c2ccc3c4c(ccc(c24)C1=O)C(=O)N(CCCNCCCCNCCCN)C3=O,-91.8% (active)
19,O=C(CCl)N(C1CCCCC1)C1CCCCC1,112% (inactive)
